# Compound activity from PubChem.
# An excerpt weighted towards active compounds, which were near 3.5% of everything screened.
# GPR151 activ: activators of human GPR151, primary screen, cell-based, PathHunter beta-arrestin, luminescence; G-protein coupled receptor 151 (Homo sapiens), Q8TDV0; PathHunter beta-arrestin GPR151 cells; activation, % at 11.2 µM; 650,000 compounds, 1% hits; AID 1508602, 2020; in the data active = activation above about 4.9%;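 also: 0% = median of compound wells and 100% = cells with positive control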
# FBW7 act: FBW7 E3 ligase activators, primary screen, biochemical, AlphaScreen, human. normalized activity (activation), % at 26.1 µM. 650,000 compounds, 0.13% hits. AlphaScreen FBW7–phospho-cyclin E peptide binding, activator screen; in the data active = normalized activity above about 1.9%;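 also: purified mutant Fbw7 with reduced substrate affinity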
# Target sequence (Q969H0 whole entry, looked up): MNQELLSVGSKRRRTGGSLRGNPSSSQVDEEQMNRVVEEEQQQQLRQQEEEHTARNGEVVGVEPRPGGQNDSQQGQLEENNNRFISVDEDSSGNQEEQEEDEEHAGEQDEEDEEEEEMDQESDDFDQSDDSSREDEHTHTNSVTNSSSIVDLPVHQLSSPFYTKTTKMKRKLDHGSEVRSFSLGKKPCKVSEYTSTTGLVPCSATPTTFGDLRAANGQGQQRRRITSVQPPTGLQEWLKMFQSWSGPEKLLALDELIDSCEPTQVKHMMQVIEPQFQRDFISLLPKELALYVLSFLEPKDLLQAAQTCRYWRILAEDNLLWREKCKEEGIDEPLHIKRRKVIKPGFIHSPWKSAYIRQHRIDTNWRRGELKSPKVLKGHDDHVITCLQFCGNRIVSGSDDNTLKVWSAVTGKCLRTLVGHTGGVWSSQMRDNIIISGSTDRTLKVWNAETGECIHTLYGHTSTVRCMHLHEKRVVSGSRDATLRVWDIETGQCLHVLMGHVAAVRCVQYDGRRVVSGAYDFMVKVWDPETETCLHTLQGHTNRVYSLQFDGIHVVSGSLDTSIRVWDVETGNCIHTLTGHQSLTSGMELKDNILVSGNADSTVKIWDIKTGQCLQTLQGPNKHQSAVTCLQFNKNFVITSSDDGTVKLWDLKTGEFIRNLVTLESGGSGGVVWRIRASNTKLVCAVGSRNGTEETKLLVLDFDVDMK
# MITF primary: MITF inhibitors, primary screen, biochemical, AlphaScreen, human. 650,000 compounds, 0.91% hits. inhibition, % at 2.6 µM. Microphthalmia-associated transcription factor (Homo sapiens), O75030. AlphaScreen MITF homodimerization, bead proximity signal; in the data active = inhibition above about 50%;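 also: 0% = vehicle wells with protein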
# TEAD-YAP inh: TEAD-YAP interaction inhibition, primary screen, TEAD-YAP interaction inhibitor project, luminescence, HEK-TIYL cells; AID 1259422, 2018; 640,000 compounds, 1.4% hits; inhibition, % at 9.12 µM; TEAD-Gal4/YAP UAS-luciferase luminescence; in the data active = inhibition above about 32%;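 also: 0% = median of test compound wells and 100% = reference inhibitor wells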
# * = called active by the depositor; ! = not active in a repeat.
SMILES,GPR151 activ,FBW7 act,MITF primary,TEAD-YAP inh
O=C(Nc1ccccc1O)c1cccc(S(=O)(=O)N2CCCCC2)c1,0,1,14,5
Nc1ccc(-c2nc3ccccc3s2)cc1N,-7,0,-8,29
O=C(Nc1cccc2cnccc12)c1cccc(S(=O)(=O)N2CCCCCC2)c1,1,0,8,38*
CC1=NN(c2nc(-c3ccccc3)cs2)C(=O)C1C(c1ccccc1)C(C#N)C(N)=O (configuration not stated),-1,1,24,76*
COc1cccnc1-c1ncn(-c2ccc(Nc3nccc(-c4cc(F)cc(N5CCOCC5)c4)n3)cc2)n1,1,0,-2,83*
CC1CC(C)CN(S(=O)(=O)c2ccc(C(=O)Nc3nc4ccc(Br)cc4s3)cc2)C1 (configuration not stated),0,0,-4,0
CCOC(=O)C(=Cc1ccc(O)cc1)C(=O)OCC,0,0,12,10
CCOC(=O)c1ccccc1NC(=O)c1cnc(N2CCN(c3ccccn3)CC2)c2ccccc12,0,0,-6,9
COc1cc(Nc2nc(Nc3ccc(N4CCOCC4)cc3)ncc2C)cc(OC)c1OC,0,0,2,66*
COc1ccc([N+](=O)[O-])cc1CSc1nnc(-c2ccc(N)cc2)n1C,-1,0,5,0
CCC(=O)n1c(=O)oc2ccc(Cl)cc21,0,0,-11,-10
N#Cc1c(-c2ccco2)cc(C2CC2)nc1N,0,0,-8,-18
O=c1[nH]c(/C=C/c2ccc3c(c2)OCO3)nc2ccccc12,-8,0,10,56*
COc1ccc(-c2nc(Nc3ccccc3OC)sc2CC(=O)O)cc1,2,0,8,51*
Cc1ncn(-c2ccc(Nc3ncc4cccc(-c5cn[nH]c5C)c4n3)cc2)n1,1,0,19,45*
CC(C)CC[n+]1ccccc1/C=C/c1ccc(N(C)C)cc1,1,0,6,91*
Cc1ccc(NS(=O)(=O)c2ccc(Cl)c(N)c2)cc1Cl,-2,0,10,6
CCOc1ccc(N2C(=O)CC(N3CCN(C(c4ccc(F)cc4)c4ccc(F)cc4)CC3)C2=O)cc1 (configuration not stated),1,0,-4,-11
C=Cc1ccc(CC2(C)C(=O)Nc3ccccc32)cc1 (configuration not stated),-1,0,-8,3
CCCCC(=O)c1ccc(OC(=O)/C=C/c2ccccc2)cc1,1,0,0,-14
CN1C(=O)S/C(=C/c2ccc(OCc3cccc(C(=O)O)c3)cc2)C1=O,2,1,11,-30
CCCNc1cc(C)nc(Nc2cccnc2)n1,-1,0,1,-1
Cc1ccccc1OCC(=O)Nc1ncc(Cc2ccc(Br)cc2)s1,2,0,-4,55*
O=c1[nH]cc(F)c(=O)[nH]1,3,0,12,35*!
Cc1cnc(Nc2ccc3ncccc3c2)nc1Nc1ccc(N2CCOCC2)cc1,3,0,4,47*
SMILES,GPR151 activ,FBW7 act,MITF primary,TEAD-YAP inh
CCN(CC)C(=O)c1ccc2nc(NC(=O)c3ccc(OC(C)=O)cc3)sc2c1,-8,2.0*,10,78*
Cc1ccc(OCC(=O)c2cc(C)n(-c3ccccc3)c2C)c([N+](=O)[O-])n1,0,0,1,50*
COc1cc(/C=C2/N=C(c3ccc(-c4ccccc4)cc3)OC2=O)cc(OC)c1OC,0,0,-4,-2
NC(=O)c1ccccc1Nc1cccc(C(F)(F)F)c1,0,0,4,5
COc1cccc(NC(=O)CSc2nc(NC3CCCCC3)c3ccccc3n2)c1,1,0,14,44*
Cc1ccc(-c2cnc(NC3CC3)nc2)cc1,-6,1,11,54*
O=C(CN1CCOCC1)Nc1ccc(OCc2ccccc2)cc1,0,0,-5,33*
Cc1cc(O)c(NC(=O)c2cc([N+](=O)[O-])ccc2Cl)cc1C,-1,1,6,43*
CC1CCN(C(=O)c2cc3nc(-c4ccco4)cc(C(F)(F)F)n3n2)CC1,1,0,-20,-1
COc1ccccc1Cc1noc(-c2ccc(I)cc2)n1,-1,0,-26,-9
CCN1CCN(S(=O)(=O)c2ccc3c(c2)SCC(=O)N3)CC1,1,0,-2,7
COc1ccc(/C(N)=N/OC(=O)c2ccc(C)cc2Cl)cc1,0,0,3,-15
Cc1ccc(C(C)C)c(OCCCCn2ccnc2)c1,1,0,20,-1
c1ccc(CN2CCC(Nc3nc(-c4cccs4)nc4c3ncn4-c3ccccc3)CC2)cc1,1,0,10,14
Cc1ccc(C)c(N2CC(O)=C(c3nc4ccccc4c(=O)[nH]3)C2=N)c1,0,0,-5,5
NC(=O)C1CCN(c2cc(=O)n(-c3ccccc3Cl)c(=O)[nH]2)CC1,0,0,-15,-7
COc1ccc(NC(=O)c2cc3cc(OC)ccc3oc2=Nc2ccc(C(=O)O)cc2)c(OC)c1,0,0,10,-9
COc1cccc2c1OC(c1cccc(Cl)c1)N1N=C(c3ccc(C)o3)CC21 (configuration not stated),-1,0,5,41*
COc1cccc(CNCC2CCCO2)c1OC (configuration not stated),1,0,4,0
CC(C)c1ccc2nc(SCC(=O)N3CCOCC3)c(C#N)cc2c1,-1,0,0,36*
COc1cc(OC)cc(C(=O)N2N=C(C)CC2(O)C(F)(F)F)c1 (configuration not stated),-1,0,-14,50*
CC(=O)Nc1nc(-c2ccc3c(c2)CCO3)cs1,-2,0,5,-57
CC(=O)Nc1cc2nc3[nH]c(=O)n(C4CCCCCC4)c(=O)c3nc2cc1C,-1,0,2,-2
CCOCCOc1cccc(C(=O)Nc2ccc3ccccc3c2)c1,-3,1,10,39*
CCC(C)NC(=O)CSc1nnc(-c2ccccn2)n1Cc1ccccc1 (configuration not stated),0,0,0,0
SMILES,GPR151 activ,FBW7 act,MITF primary,TEAD-YAP inh
CCN1CCN(CC(O)CN2CCn3c4c(c5cc(C6CCCCC6)ccc53)CCCC42)CC1 (configuration not stated),-1,0,51*,-1
c1ccc(CCNc2ccc3ncc(-c4ccc(N5CCOCC5)cc4)n3n2)nc1,-1,0,19,47*
CCOC(=O)c1ccc(N2C(=O)C3ON(c4ccccc4C)C(c4ccccc4)C3C2=O)cc1 (configuration not stated),0,0,-8,1
COc1ccc(-n2nc(C(=O)c3ccccc3)c(C(F)(F)F)cc2=O)cn1,2,0,-2,49*
COc1ccc(CN2C(=O)C3C(C(=O)Nc4cccc(C)c4)C4C=CC3(O4)C2C(=O)NC2CCCCC2C)cc1 (configuration not stated),-2,0,-5,1
CCOC(=O)c1c(NC(=O)CSc2nnc(-c3ccco3)o2)sc(C(C)=O)c1C,0,0,0,-6
COc1ccc2cc(CN(Cc3ccco3)C(=O)Nc3ccccc3OC)c(=O)[nH]c2c1,-1,0,16,54*
COc1ccc(C2Nc3ccccc3NC3=C2C(=O)CC(c2cccs2)C3)cc1OC (configuration not stated),-1,0,15,-4
